The values below come from PubChem BioAssay (NCI).

Test systems include SK-MEL-2 melanoma; EKVX NSCLC; SN12C renal; UO-31 renal; TK-10 renal; ACHN renal; CAKI-1 renal; A498 renal; CCRF-CEM leukemia; MOLT-4 leukemia; SR leukemia; OVCAR-8 ovarian; OVCAR-5 ovarian; OVCAR-4 ovarian; SK-OV-3 ovarian; IGROV1 ovarian; OVCAR-3 ovarian; HS 578T breast; NCI/ADR-RES ovarian.
Holding throughout (test): NCI-60 one-dose screen, 48 h (100 = growth as untreated, 0 = no growth, -100 = all killed)
Holding throughout (settings): 10 µM unless noted

About 83,000 compounds went through this panel and 20% of them were active in at least one assay; those are over-represented in the sample as a whole.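 Results are percent growth after 48 hours of single-concentration exposure. 100 means growth as in untreated cells, lower positive values show inhibition; negative values down to -100 show cell death.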 Unmarked numbers belong to inactive results. Activity calls are given as the source filed them. The calls were made as follows: active = growth percent below 10; inactive = the rest.

On to `COc1ccc(C2NC(=O)C(C#N)c3c2sc2c(F)cccc32)c(OC)c1` (configuration not stated), for which the growth was 65.1% with SK-MEL-2 melanoma; 79.8% in the assay on EKVX NSCLC; 73.8% in the assay with SN12C renal; 34% in the assay with UO-31 renal; 90.1% with TK-10 renal; 37.5% with ACHN renal. Moreover, the growth is 21.4% in the assay on CAKI-1 renal; 25.2% in the assay with A498 renal; 71.9% in the assay with CCRF-CEM leukemia; 71.4% with MOLT-4 leukemia; 13.9% with SR leukemia; 62.3% with OVCAR-8 ovarian. For the same molecule, the growth in the assay with OVCAR-5 ovarian is 98.9%; in the assay on OVCAR-4 ovarian it was 53.7%; in the assay on SK-OV-3 ovarian, 50.8%; in the assay on IGROV1 ovarian it was 52.7%; with OVCAR-3 ovarian, 13.8%; in the assay on HS 578T breast it was 21.4%. Moreover, the growth with NCI/ADR-RES ovarian is 16.7%.
As to `COc1cc(Nc2cn[nH]c2-c2ccc(Cl)cc2)cc(OC)c1OC`, the growth in the assay with SK-MEL-2 melanoma was 32.4%; in the assay on EKVX NSCLC, 62.7%; in the assay on SN12C renal it was 52.5%; in the assay with UO-31 renal, 32.3%; in the assay with TK-10 renal, 67%; in the assay on ACHN renal, 71.1%. Further, the growth with CAKI-1 renal is 59.9%; with A498 renal, 43.3%; in the assay with CCRF-CEM leukemia, 24.3%; in the assay with MOLT-4 leukemia, 19.7%; with SR leukemia, 10.1%; in the assay on OVCAR-8 ovarian it was 70.2%. Further, the growth is 54.6% in the assay with OVCAR-5 ovarian; 61.5% in the assay with OVCAR-4 ovarian; 30.9% in the assay on SK-OV-3 ovarian; 39.8% with IGROV1 ovarian; 32.1% with OVCAR-3 ovarian; 44.1% in the assay with HS 578T breast. In addition, in the assay with NCI/ADR-RES ovarian, the growth was -26% (active).
Consider `COc1ccc(NC2=C(Br)C(=O)C(C)=C(C)C2=O)cc1`, for which the growth was 92.4% in the assay on SK-MEL-2 melanoma; 83.5% in the assay with EKVX NSCLC; 79.6% in the assay on SN12C renal; 74% with UO-31 renal; 172% with TK-10 renal; 85.6% with ACHN renal. Further, the growth with CAKI-1 renal is 94.9%; in the assay with A498 renal, 93.5%; in the assay on CCRF-CEM leukemia, -13.8% (active); with MOLT-4 leukemia, -9.34% (active); with SR leukemia it was 2.06% (active); in the assay with OVCAR-8 ovarian, -29.7% (active). For the same molecule, the growth in the assay with OVCAR-5 ovarian was 102%; in the assay with OVCAR-4 ovarian it was -99.6% (active); in the assay with SK-OV-3 ovarian, 69.4%; with IGROV1 ovarian, 41.3%; with OVCAR-3 ovarian, 60.3%; with HS 578T breast, 96.9%. In the assay with NCI/ADR-RES ovarian, the growth is 80.6%.
As to `CCOC(=O)CCN(C(=O)Nc1ccccc1)C1CCCCC1`, the growth with SK-MEL-2 melanoma is 119%; with EKVX NSCLC, 101%; with SN12C renal it was 117%; in the assay with UO-31 renal, 118%; in the assay on TK-10 renal, 120%; in the assay with ACHN renal, 110%. For the same molecule, the growth was 110% with CAKI-1 renal; 109% in the assay on A498 renal; 107% in the assay with CCRF-CEM leukemia; 93.8% in the assay with MOLT-4 leukemia; 129% with SR leukemia; 128% in the assay with OVCAR-8 ovarian. Besides, the growth in the assay on OVCAR-5 ovarian was 87.4%; in the assay with OVCAR-4 ovarian, 113%; in the assay on SK-OV-3 ovarian it was 112%; in the assay with IGROV1 ovarian, 93.2%; in the assay with OVCAR-3 ovarian, 118%; with HS 578T breast it was 107%. The growth in the assay on NCI/ADR-RES ovarian is 106%.
Take `O=C(Nc1ccc(-c2nc(-c3cccc(OCCN4CCOCC4)c3)c(-c3ccnc(Br)c3)[nH]2)cc1)c1ccccc1`: the growth with SK-MEL-2 melanoma was 25.3%; in the assay on EKVX NSCLC, 32.3%; with SN12C renal it was 45.9%; in the assay with UO-31 renal, -51.9% (active); in the assay with TK-10 renal it was 48.6%; in the assay on ACHN renal, 28.3%. In addition, the growth was -6.68% (active) with CAKI-1 renal; -70.5% (active) in the assay on A498 renal; 15.1% in the assay with CCRF-CEM leukemia; 1.62% (active) in the assay with MOLT-4 leukemia; -11.6% (active) with SR leukemia; 41.5% with OVCAR-8 ovarian. In addition, the growth was 35.4% in the assay on OVCAR-5 ovarian; 55.2% in the assay on OVCAR-4 ovarian; -25.6% (active) in the assay with SK-OV-3 ovarian; 43.4% in the assay on IGROV1 ovarian; 44.2% with OVCAR-3 ovarian; -41% (active) with HS 578T breast. Further, the growth in the assay with NCI/ADR-RES ovarian was 53.4%.
For `COc1ccc(C2C(C#N)=C(N)Oc3c2sc2c(C)cccc32)cc1` (configuration not stated), the growth in the assay with SK-MEL-2 melanoma was 48.2%; in the assay on EKVX NSCLC, 42.3%; in the assay with SN12C renal, 23.9%; with UO-31 renal, 33.9%; with TK-10 renal, 63.8%; in the assay on ACHN renal it was 28.3%. For the same molecule, the growth was 3.44% (active) in the assay on CAKI-1 renal; -5.44% (active) in the assay with A498 renal; 8% (active) with CCRF-CEM leukemia; 12.9% in the assay on MOLT-4 leukemia; 15.4% in the assay on SR leukemia; 22.6% in the assay on OVCAR-8 ovarian. For the same molecule, the growth in the assay with OVCAR-5 ovarian is 23.5%; in the assay on OVCAR-4 ovarian, 50.1%; with SK-OV-3 ovarian it was 67.4%; in the assay with IGROV1 ovarian, 23.3%; with OVCAR-3 ovarian it was 4.88% (active); with HS 578T breast it was 18.6%. Also, in the assay on NCI/ADR-RES ovarian, the growth was 4.33% (active).
For `Cc1ccc(-c2nc(N3CCN(CC(=O)Nc4ccc(Cl)cc4)CC3)c3ccccc3n2)cc1`, the growth with SK-MEL-2 melanoma is 103%; in the assay on EKVX NSCLC, 85.4%; in the assay on SN12C renal, 90.4%; in the assay on UO-31 renal it was 64.1%; in the assay with TK-10 renal it was 104%; with ACHN renal, 98.3%. Further, the growth in the assay on CAKI-1 renal is 85.2%; with A498 renal, 51.4%; with CCRF-CEM leukemia, 88.9%; with MOLT-4 leukemia, 62.1%; with SR leukemia it was 79.1%; with OVCAR-8 ovarian, 92.3%. Moreover, the growth in the assay on OVCAR-5 ovarian was 93.9%; in the assay with OVCAR-4 ovarian it was 96.2%; in the assay with SK-OV-3 ovarian, 94.3%; in the assay on IGROV1 ovarian, 96.3%; with OVCAR-3 ovarian, 97.8%; with HS 578T breast, 92.6%. Also, in the assay with NCI/ADR-RES ovarian, the growth was 84.5%.
As to `COc1cccc(-c2nc(-c3ccc(NC(=O)C(C)C)cc3)[nH]c2-c2ccnc(Br)c2)c1`, the growth is 22% in the assay on SK-MEL-2 melanoma; 45.1% with EKVX NSCLC; 61.7% in the assay with SN12C renal; 12.1% with UO-31 renal; 54% in the assay with TK-10 renal; 28.8% with ACHN renal. In addition, the growth is 36.2% in the assay with CAKI-1 renal; 2.23% (active) in the assay on A498 renal; 21.8% in the assay on CCRF-CEM leukemia; 14.3% with MOLT-4 leukemia; -14.5% (active) in the assay on SR leukemia; 38.1% in the assay with OVCAR-8 ovarian. The growth in the assay on OVCAR-5 ovarian was 70.2%; in the assay with OVCAR-4 ovarian, 33.3%; in the assay with SK-OV-3 ovarian, 46.4%; in the assay with IGROV1 ovarian, 52.1%; in the assay on OVCAR-3 ovarian it was 37.3%; in the assay on HS 578T breast it was -13.2% (active). The growth in the assay with NCI/ADR-RES ovarian was 46.7%.
